Data taken from PubChem BioAssay (NCI).
Where “and” joins values, the source holds several entries; their conditions need not be identical. Equal values may be shown once. This is part of a sample that, as a whole, favours compounds with a hit. Of some 83,000 tested, about 20% had one in any assay.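 96-well plates, one dose, 48 hours. Percent growth reported; active if below 10.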 A number with no mark means an inactive call. Calls of active or inactive are those of the source.

These compounds were tested on A498 renal (assay: NCI-60 one-dose screen, 48 h (100 = growth as untreated, 0 = no growth, -100 = all killed)). Details: 10 µM.
Description: Growth inhibition of the A498 human tumor cell line is measured as a screen for anti-cancer activity. Cells are grown in 96 well plates and exposed to the test compound for 48 hours. Compounds are tested at a single concentration, which is 10^-5 M for most compounds. The reported endpoint is percent growth (GI% or GIPRCNT), where numbers from 0 - 100% represent growth inhibition, and numbers from -100% - 0 represent cell death. For example, a value of 40 represents 60% growth inhibition. A value of 0 means no net growth occurred over the course of the experiment. A value of -40 indicates 40% of cells at the beginning of the experiment died by the end of the experiment. A value of -100 means all cells are dead at the end of the experiment.
NCI-60 Human Tumor Cell Lines Screen was performed using the standard one-dose NCI protocol, which is described in more detail at https://dtp.cancer.gov/discovery_development/nci-60/default.htm.
Compounds with GIPRCNT values below 10 were considered active. Activity score was based on GIPRCNT using the following formula: […]
Score is 0 for GIPRCNT values of 100 or above, 50 for GIPRCNT values of 0, and 100 for GIPRCNT values of -100.

| Compound | growth |
| --- | --- |
| ClCc1ccc2ccccc2n1 | 98.1% |
| O=C(CBr)Nc1ccccc1 | 108% |
| C[CH2][Hg][S]c1ccccc1C(=O)O | 18.1% |
| [Cl][Hg][c]1ccc(Cl)s1 | 104% |
| COc1cc(/C=C\[N+](=O)[O-])ccc1O | 97.6% and 102% |
| COC12c3c(C)cc(O)c4c(=O)occ(c34)C(=O)C1C13COC(=O)c4c(O)cc(C)c(c41)C(=O)C2C3OC(C)=O (stereo not given) | 114% |
| CC(Cc1ccc2c(c1)OCO2)NN (stereo not given) | 77.2% |
| Cc1cc(C)c(C[N+](C)(C)C)c(C)c1C | 8.63% (active) |
| COc1ccc(/C=C\[N+](=O)[O-])cc1OC | 92.9% and 77.8% |
| CC/C(=C/c1ccc(OC)cc1OC)[N+](=O)[O-] | 76.8% |
| O=C(CBr)Nc1ccc(Cl)cc1 | 104% |
| CC/C(=C/c1ccc(OC)cc1)[N+](=O)[O-] | 85.5% |
| C[C@]12CC[C@H]3[C@@H](CCC4=CC(=O)CC[C@@H]43)[C@@H]1CC[C@@H]2OC(=O)N(CCCl)N=O | 58% |
| NC(Cc1ccccc1)c1ccccc1 (stereo not given) | 99.9% |
| O=[N+]([O-])c1ccc(Br)c([N+](=O)[O-])c1 | 98.3% |
| NNc1ccccc1 | 97.5% |
| CN(C)CC1(N)C(=O)NC(=O)NC1=O | 54.9% |
| O=[N+]([O-])c1cc[n+]([O-])c2ccccc12 | -34.7% (active) |
| Oc1ccccc1-c1ccccc1 | 85.5% and 108% |
| COC12C(COC(N)=O)C3=C(C(=O)C(C)=C(N)C3=O)N1CC1C2N1C (stereo not given) | 46.9% |

| Compound | growth |
| --- | --- |
| COc1cc(/C=C(/C)[N+](=O)[O-])ccc1O | 87.9% and 100% |
| CC(C)c1cc([N+](=O)[O-])cc([N+](=O)[O-])c1O | 108% |
| O=C(O)c1cc(Cc2ccc(O)c(C(=O)O)c2)ccc1O (tested in a mixture with another compound) | 84.7% |
| COC(=O)C1C(O)C(C)C(O)C(C)/C=C\C=C(C)C(=O)Nc2c(C)c(OC(C)=O)c3c(c2O)C(=O)C(C)=C2OCOC(=C23)C(C)=CC(C)(O)C(O)C(C)C1O (stereo not given) | 102% |
| C[C@@H]1C[C@@H]([C@H](O)CC2CC(=O)NC(=O)C2)C(=O)[C@@H](C)C1 | 17.7% |
| O=C1CCC(=O)N1SC(Cl)(Cl)Cl | 127% |
| [O-][n+]1ccccc1S | 78.7% |
| O=[N+]([O-])/C=C\c1ccc2c(c1)OCO2 | 96.5% |
| COc1cc2c(cc1OC)C13CCN4CC5=CCOC6CC(=O)N2C1C6C5CC43 (stereo not given) | 108% and 87.2% |
| O=S(=O)(F)c1ccc(Cl)cc1 | 122% |
| O=[P+](O)c1ccccc1 | 104% |
| O=[N+]([O-])/C=C/c1ccc(Cl)cc1[N+](=O)[O-] | 106% |
| C/C1=C\[C@H](C)C[C@H](C)OC(=O)C[C@H](c2ccc(O)cc2)NC(=O)[C@@H](Cc2c(Br)[nH]c3ccccc23)N(C)C(=O)[C@H](C)NC(=O)[C@@H](C)C1 | -78.8% (active) |
| C=C1C(=O)O[C@@H]2C[C@@H](C)[C@@H]3C=CC(=O)[C@@]3(C)[C@@H](O)[C@H]12 | -17.1% (active) |
| C/C(=C\c1ccc(Cl)c(Cl)c1)[N+](=O)[O-] | 103% and 79.2% |
| CC12OOC(c3ccccc31)c1c2ccc2ccccc12 (stereo not given) | 133% |
| O=C1C=Cc2ccccc2C1=O | 91.3% |
| Cc1cc(C(C)(C)c2ccc(O)c(C)c2)ccc1O | 102% |
| CCOP(=O)(OCC)/C(C#N)=C/c1ccc(Br)cc1 | 121% |
| COc1ccccc1/C=C/[N+](=O)[O-] | 109% |
